# Out of some 1,400 compounds screened, about 30 (2%) were called active. Another 15% or so got no clear call; they are omitted. The sample holds actives, similar compounds and a random draw of the others, so the mix is not that of the screen. Calls come from the whole dose curve; as a rule, active = well fitted inhibition curve with a large enough effect; inconclusive = small, poorly fitted or top-dose-only effect; inactive = flat fitted curve, though single readings scatter.
# Test: Firefly Luciferase Counterscreen for Inhibitors of ATXN expression
# Details: luminescence; series mostly up to 57.5 µM; activity change, negative = inhibition: at the top concentration
# Text: University of Utah School of Medicine, Salt Lake City, Utah
# Spinocerebellar ataxia type 2 (SCA2) is a multisystem neurodegenerative disease caused by a dominantly acting mutation leading to expansion of a polyQ domain in the ataxin-2 protein (ATXN2). SCA2 patients develop progressive ataxia and later lose function in other neuronal systems. Prominent parkinsonian signs develop in some patients. Like many neurodegenerative disorders, no symptomatic or disease-modifying treatments are known.
# The primary objective of the proposed research is to identify compounds inhibiting ATXN2 expression and to test them for efficacy in SCA2 mouse models. We have developed a cell-based assay paired with an in vivo mouse model using identical luciferase expression constructs. This approach takes advantage of an ATXN2-luciferase transgene, with the luciferase gene flanked by the upstream and downstream portions of the ATXN2 gene. Here we describe a 5-7 dose quantitative high thoroughput screen (qHTS) for compounds lowering ATXN2 expression. We screened the NIH Molecular Libraries Small Molecule Repository (MLSMR) and NCGC's mechanistically annotated (MIPE) and drug repurposing (NPC) collections of compounds for lowering expression of an ATXN2-luciferase reporter in HEK-293 cells. The assay is a multiplexed cell viability assay to ensure target reduction in the absence of cytotoxicity. Secondary qHTS assays included a CMV-luciferase reporter expressed in HEK-293 cells as well as a biochemical assay using recombinant luciferase to detect inhibitors of the reporter enzyme. Compounds that inhibit ATXN2 expression but is not cytotoxic were selected for confirmatory and secondary screens.
# PROTOCOL TABLE (as described by Inglese J, Shamu CE and Guy RK. 2007)
# SEQUENCE No. (e.g., 1, 2, 3, etc.); […] (e.g., Cells, Incubation, Reagent, etc.); VALUE; DESCRIPTION.
# 2; Compounds; 23 nL; Kalypsis pintool (Wako USA) equipped with a 1536-well pin head.
# 3; Enzyme; 1 uL; recombinant firefly luciferase (prepared in 50 mM Tris HCl pH7.5, 10 mM MgCl2, 0.05% BSA, 0.01% Tween20) at final concentration of 10 nM. Wells containing buffer only were used as control (set as 100% inhibition when normalizing data).
# 4; Incubation; 10 min; room temperature.
# 5; Detection; Luminescence; Viewlux plate reader (PerkinElmer).
# NOTES (numbers refer to Sequence numbers above)
# 1. Luciferase substrate is added to 1536 well, Greiner white assay plate. Evaporation was prevented by covering assay plates with metal lids containing holes to allow gas diffusion.
# 2. Compounds were added in a dose response manner with the final concentrations of 57, 11.4, 2.28, 0.46, 0.091, 0.018, 0.0037 uM. Vehicle-only plates, with DMSO being pin-transferred to columns 5-48, were inserted uniformly at the beginning and the end of each library to monitor and record any shifts in assay performance.
# 3. Recombinant firefly luciferase (10 nM final concentration) is added to the assay plate.
# 5. End-point luminescence is then measured on the Viewlux (PerkinElmer) imager equipped with a clear emission filter using a 2 sec exposure.
# Inglese J, Shamu CE and Guy RK, Reporting data from high throughput screening of small molecule libraries, Nature Chemical Biology, 2007, 3(8): 438-441. doi.org/10.1038/nchembio0807-438.
# % is set by controls: 0 for no effect and ±100 for the full control effect; potency is the fitted concentration of half-maximal effect.
SMILES,"activity change, negative = inhibition",Potency
OC[C@@H]1CN(Cc2ccc(-c3ccccc3)cc2)C[C@H](n2cnc3c(Nc4ccccc4)ncnc32)O1,1.15% (inactive),
C[C@@H](CN1C2=NC[C@H](Cc3ccccc3)N2C[C@H]1Cc1ccc(O)cc1)NC(=O)CCC1CCCCC1,1.67% (inactive),
CN1CCN(c2ccc(-c3cc(NC=O)c4ncc(-c5ccc(F)c(Cl)c5)n4c3)cc2)CC1,,15.8 µM (active)
O=C(CSc1n[nH]c(-c2ccccn2)n1)Nc1ccc(F)cc1,-11.7% (inactive),
Cc1ccc(/C=C2/CNC/C(=C/c3ccc(C)cc3)C2=O)cc1,-13% (inactive),
Cc1cc(/C=N/n2c(COc3ccccc3)nc3ccccc3c2=O)c(O)c([N+](=O)[O-])c1,,15.8 µM (active)
O=C(CN1C(=O)c2ccccc2S1(=O)=O)c1ccc(Cl)cc1Cl,,0.562 µM (active)
Cc1cc(O)c(C)c(O)c1/C=N/NC(=O)c1cccnc1,-2.83% (inactive),
CCOC(=O)N1CCC(c2cc(=O)n3[nH]c(C)c(-c4ccc(F)cc4)c3n2)CC1,-8.39% (inactive),
OC(CNCCc1ccccc1)COc1ccc(OCC(O)CNCCc2ccccc2)cc1 (stereo not given),3.74% (inactive),
O=C(N/N=C/c1ccc([N+](=O)[O-])s1)c1ccccc1,-19.8% (inactive),
CN(C(=O)c1cnc(N2CCN(c3ncccn3)CC2)c2ccccc12)c1ccc(Cl)cc1,2.16% (inactive),
CCCC[C@@H](CNC)NC[C@H](NCCCCC1CCCCC1)C(C)C,1.22% (inactive),
NC(Cc1ccc(F)cc1)c1csc(NC(=O)NC(c2ccccc2)c2ccccc2)n1 (stereo not given),2.44% (inactive),
O=C(CSc1nnc(-c2ccc(Br)cc2)o1)Nc1cccc(C(=O)O)c1,,3.98 µM (active)
CC(NC1=CC(=O)c2cccnc2C1=O)C(O)c1ccccc1 (stereo not given),-12.2% (inactive),
O=C(Nc1nc2cc(Cl)ccc2s1)C1CCCN(S(=O)(=O)c2cccc3cccnc23)C1 (stereo not given),-4.41% (inactive),
Cc1nc2c(OCc3ccc(C#N)cc3)cccn2c1N(C)Cc1cccs1,0.28% (inactive),
Cc1ccc(S(=O)(=O)N(C)C)cc1NC(=O)c1cncc(Br)c1,3.55% (inactive),
C[C@@H]1CN([C@H](C)CO)S(=O)(=O)c2ccc(-c3ccc(C#N)cc3)cc2O[C@H]1CN(C)C(=O)Nc1cc(F)ccc1F,4.48% (inactive),
COc1cccc2c1C1COC3C4CC(C(=O)O)C(C(C2)N13)N4C (stereo not given),2.05% (inactive),
CC(=O)NC(c1ccccc1)c1cc(Cl)c2cccnc2c1O (stereo not given),-12.7% (inactive),
C(=NN1CCCCCC1)c1ccc2ccccc2n1,,0.1 µM (active)
O=C(CCc1ccccc1)NC(c1cccs1)c1cc(Cl)c2cccnc2c1O (stereo not given),-2.15% (inactive),
O=C(NCc1ccccc1Cl)C1CCCN(C(=O)Nc2ccc(F)cc2)C1 (stereo not given),-2.7% (inactive),

SMILES,"activity change, negative = inhibition",Potency
O=C(c1c(F)cccc1F)N1CCCC(c2nc(-c3ccc(Cl)cc3)no2)C1 (stereo not given),-10.2% (inactive),
COc1ccc(CNC(=O)Nc2nc(C(N)Cc3ccc(Cl)cc3)cs2)cc1 (stereo not given),-1.52% (inactive),
CN(C)CCCN(C(=O)c1ccco1)c1nc2ccc(Br)cc2s1,-9.87% (inactive),
CCCCOC(=O)/C=C\C(=O)NC(N)=O,1.17% (inactive),
CC1C(=O)C(C)C(c2cc(Br)ccc2O)NC1c1cc(Br)ccc1O (stereo not given),-3.17% (inactive),
O=C(N/N=C(\c1ccccc1)c1ccccn1)c1ccccc1Cl,-10.3% (inactive),
CC1=NN(c2nc3ccccc3[nH]2)C(=O)C1Cc1ccccc1 (stereo not given),,25.1 µM (active)
Cc1nc2c(OCc3ccc(C(F)(F)F)cc3)cccn2c1N(C)C(=O)CCC1CCCC1,-4.05% (inactive),
Clc1ccc(C[n+]2cc(-c3ccccc3)n3c2CCCCC3)c(Cl)c1,5.15% (inactive),
C/C(=C\C(=O)c1ccc(Br)cc1)NNC(=O)c1ccc(O)cc1,2.14% (inactive),
C/C(=N\NC(=O)Cc1ccc(Cl)cc1)c1ccccc1O,-5.39% (inactive),
COc1cc2nc(N(C)C)nc(N)c2cc1OC,-5.16% (inactive),
O=S(=O)(c1ccc(F)cc1)c1snnc1-c1ccccc1,1.44% (inactive),
CS(=O)(=O)c1ccc(Nc2nc(C(N)Cc3ccc(Cl)cc3)cs2)cc1 (stereo not given),0.635% (inactive),
Cc1ccc(Cl)cc1N1CCN(C(=O)CCS(=O)(=O)c2ccc3c(c2)NC(=O)CO3)CC1,2.23% (inactive),
COc1cc(OC)cc(-c2cc3nc(C)c(CCC(=O)O)c(C)n3n2)c1,,12.6 µM (active)
c1ccc(CNc2nc(-c3ccccn3)nc3ccccc23)cc1,-7.78% (inactive),
O=C(Nc1nonc1-c1ccc(Cl)cc1)c1ccccc1,1.38% (inactive),
Cc1cc(C(=O)N/N=C/c2ccc([N+](=O)[O-])s2)n[nH]1,-6.06% (inactive),
Clc1ccc2nc(-c3ccccn3)c(Nc3ccc4c(c3)OCO4)n2c1,-0.752% (inactive),
O=C(Nc1ccccc1C(=O)Nc1nnc(C(F)(F)F)s1)c1ccccc1Cl,,22.4 µM (active)
Fc1ccc(Nc2nnc(C(F)(F)F)s2)cc1Cl,-13.2% (inactive),
O=C(N/N=C/c1cc([N+](=O)[O-])ccc1O)c1c[nH]c2ccccc12,-4.35% (inactive),
COc1ccc(/C=C2\SC(=S)N(CCCC(=O)Nc3ccccn3)C2=O)cc1OC,-8.48% (inactive),
CCOC(=O)c1c(C)nn(-c2ccc(NC(=O)c3cccs3)cc2)c1C,-9.56% (inactive),

# Source: PubChem BioAssay AID1745846 (National Center for Advancing Translational Sciences (NCATS), 2022)
